Assay results from article PMC11062922 (Nature Chemical Biology, 2023).
Like-named read-outs stand apart in the source and are kept apart here.

Assays:
Design in all cases: species or system human, MV4-11 + K-562 + COLO205 + SK-N-BE2 + OVCAR-8
CDK7 = details: read-out: apparent Kd, n = 1
CDKL5 = details: read-out: apparent Kd; compound concentrations:100 nM and 1000 nM (sheet 'Samples'); n = 1
ERCC2 = details: read-out: apparent Kd, n = 1
FER = details: read-out: apparent Kd, n = 1
LATS1 = details: read-out: apparent Kd, n = 1
MARK4 = details: read-out: apparent Kd, n = 1
MYLK3 = details: read-out: apparent Kd; compound concentrations:100 nM and 1000 nM (sheet 'Samples'); n = 1
PIP4K2C = details: read-out: apparent Kd; compound concentrations:100 nM and 1000 nM (sheet 'Samples'); n = 1
PLK4 = details: read-out: apparent Kd, n = 1
PRKAA1 = details: read-out: apparent Kd, n = 1
PRKAG1 = details: read-out: apparent Kd, n = 1
PRKCD = details: read-out: apparent Kd; compound concentrations:100 nM and 1000 nM (sheet 'Samples'); n = 1
PRKCQ = details: read-out: apparent Kd, n = 1
PRKD2 = details: read-out: apparent Kd, n = 1
PTK2B = details: read-out: apparent Kd, n = 1
PTK2 = details: read-out: apparent Kd, n = 1
RPS6KA6 = details: read-out: apparent Kd, n = 1
STK10 = details: read-out: apparent Kd, n = 1
PRKD3 = details: read-out: apparent Kd; compound concentrations: 100 nM and 1000 nM (sheet 'Samples'), CATDS: 5.1990975037574202E-2; n = 1
DYRK1A = details: read-out: apparent Kd; compound concentrations: 100 nM and 1000 nM (sheet 'Samples'), CATDS: 0.176247651150404; n = 1
[1] = compound concentrations:100 nM and 1000 nM (sheet 'Samples')

Question: Which results are given for `O=C1NC(=O)C(N2CCc3ccccc32)=C1c1ccccc1Cl` [SB-373598]?
Answer: potency estimated from few doses (CDK7; [1]): 93.7 nM; potency estimated from few doses (CDKL5): 1390 nM; potency estimated from few doses (ERCC2; [1]): 114 nM; potency estimated from few doses (FER; [1]): 183 nM; potency estimated from few doses (LATS1; [1]): 994 nM; potency estimated from few doses (MARK4; [1]): 884 nM; potency estimated from few doses (MYLK3): 974 nM; potency estimated from few doses (PIP4K2C): 1020 nM; potency estimated from few doses (PLK4; [1]): 273 nM; potency estimated from few doses (PRKAA1; [1]): 273 nM; potency estimated from few doses (PRKAG1; [1]): 215 nM; potency estimated from few doses (PRKCD): 2190 nM; potency estimated from few doses (PRKCQ; [1]): 1580 nM; potency estimated from few doses (PRKD2; [1]): 1920 nM; potency estimated from few doses (PTK2B; [1]): 129 nM; potency estimated from few doses (PTK2; [1]): 173 nM; potency estimated from few doses (RPS6KA6; [1]): 125 nM; potency estimated from few doses (STK10; [1]): 996 nM

Question: Which results are given for `Fc1ccc(-c2c(-c3ccncc3)[nH]c3cccnc23)cc1` [RO1153853-000]?
Answer: potency estimated from few doses (PRKD2; compound concentrations: 100 nM and 1000 nM (sheet 'Samples'), CATDS: 5.7434995830704397E-2): 1020 nM; potency estimated from few doses (PRKD3): 1420 nM

Question: For `O=C1N=C(Nc2ccccc2)S/C1=C\c1ccc2ncccc2c1` [RO4493940-000], which potency estimated from few doses (DYRK1A) is on record?
Answer: 1930 nM

Question: Which results are given for `CN1C[C@@H]2Cn3c(c(C4=C(c5cn(C)c6ccccc56)C(=O)NC4=O)c4ccccc43)C[C@H]2C1.Cl` [RO0320234-001]?
Answer: potency estimated from few doses (CDK7; [1]): 137 nM; potency estimated from few doses (ERCC2; [1]): 123 nM; potency estimated from few doses (FER; [1]): 94.8 nM; potency estimated from few doses (LATS1; [1]): 1780 nM; potency estimated from few doses (MARK4; [1]): 1210 nM; potency estimated from few doses (PLK4; [1]): 500 nM; potency estimated from few doses (PRKAA1; [1]): 248 nM; potency estimated from few doses (PRKAG1; [1]): 352 nM; potency estimated from few doses (PTK2B; [1]): 193 nM; potency estimated from few doses (PTK2; [1]): 129 nM; potency estimated from few doses (RPS6KA6; [1]): 215 nM; potency estimated from few doses (STK10; [1]): 2020 nM

Question: For `Cl.Cl.NCC(C(=O)Nc1cc(Br)c(-c2ccnc3[nH]ccc23)s1)c1ccccc1.NCC(C(=O)Nc1cc(Br)c(-c2ccnc3[nH]ccc23)s1)c1ccccc1` (centres unmarked) [GSK1269851A], which potency estimated from few doses (CDK7; [1]) is on record?
Answer: 44.7 nM

Question: And the potency estimated from few doses (ERCC2; [1])?
Answer: 37.5 nM

Question: What about the potency estimated from few doses (FER; [1]) of the same compound?
Answer: 56.2 nM

Question: And the potency estimated from few doses (PIP4K2C)?
Answer: 1930 nM

Question: What about the potency estimated from few doses (PLK4; [1]) of the same compound?
Answer: 523 nM

Question: And the potency estimated from few doses (PRKAA1; [1])?
Answer: 548 nM

Question: What about the potency estimated from few doses (PRKAG1; [1]) of the same compound?
Answer: 416 nM

Question: And the potency estimated from few doses (PRKCD)?
Answer: 2130 nM

Question: What about the potency estimated from few doses (PRKCQ; [1]) of the same compound?
Answer: 1130 nM

Question: And the potency estimated from few doses (PTK2B; [1])?
Answer: 63.1 nM

Question: And the potency estimated from few doses (PTK2; [1])?
Answer: 422 nM

Question: What about the potency estimated from few doses (RPS6KA6; [1]) of the same compound?
Answer: 364 nM

Question: And the potency estimated from few doses (STK10; [1])?
Answer: 2030 nM

Question: Which results are given for `Clc1cc(Cl)cc(Nc2ccnc(Nc3cc(Cl)cc(Cl)c3)n2)c1` [GSK175726A]?
Answer: potency estimated from few doses (CDK7; compound concentrations: 100 nM and 1000 nM (sheet 'Samples'), CATDS: 1.9330129421886999E-2): 142 nM; potency estimated from few doses (ERCC2; compound concentrations: 100 nM and 1000 nM (sheet 'Samples'), CATDS: 2.00031391959163E-2): 132 nM; potency estimated from few doses (FER; compound concentrations: 100 nM and 1000 nM (sheet 'Samples'), CATDS: 2.0209257750724199E-2): 130 nM; potency estimated from few doses (LATS1; compound concentrations: 100 nM and 1000 nM (sheet 'Samples'), CATDS: 8.3705854443938306E-3): 1830 nM; potency estimated from few doses (MARK4; compound concentrations: 100 nM and 1000 nM (sheet 'Samples'), CATDS: 9.0821419541050104E-3): 1200 nM; potency estimated from few doses (PLK4; compound concentrations: 100 nM and 1000 nM (sheet 'Samples'), CATDS: 9.9833619636259807E-3): 805 nM; potency estimated from few doses (PRKAA1; compound concentrations: 100 nM and 1000 nM (sheet 'Samples'), CATDS: 1.70258179859262E-2): 183 nM; potency estimated from few doses (PRKAG1; compound concentrations: 100 nM and 1000 nM (sheet 'Samples'), CATDS: 2.2079366714636301E-2): 110 nM; potency estimated from few doses (PRKCQ; compound concentrations: 100 nM and 1000 nM (sheet 'Samples'), CATDS: 8.3428687268584899E-3): 1870 nM; potency estimated from few doses (PTK2B; compound concentrations: 100 nM and 1000 nM (sheet 'Samples'), CATDS: 1.7764778222698001E-2): 168 nM; potency estimated from few doses (PTK2; compound concentrations: 100 nM and 1000 nM (sheet 'Samples'), CATDS: 2.2055583015587899E-2): 111 nM; potency estimated from few doses (RPS6KA6; compound concentrations: 100 nM and 1000 nM (sheet 'Samples'), CATDS: 2.32464475712073E-2): 101 nM; potency estimated from few doses (STK10; compound concentrations: 100 nM and 1000 nM (sheet 'Samples'), CATDS: 8.4721916216742802E-3): 1710 nM

Question: How did the potency estimated from few doses (LATS1; [1]) turn out when `CCn1c(-c2nonc2N)nc2c(C#CC(C)(C)O)nc(OCCN)cc21.CCn1c(-c2nonc2N)nc2c(C#CC(C)(C)O)nc(OCCN)cc21.Cl.Cl` [GSK902056A] was run?
Answer: 70.2 nM

Question: And the potency estimated from few doses (PRKCD)?
Answer: 373 nM

Question: And the potency estimated from few doses (PRKCQ; [1])?
Answer: 50.9 nM
